This excerpt belongs to a sample that is enriched for hits.
SIRT5 block – sirtuin-5 (human) deacylase inhibition | AID 652115 | inhibition, % at 15 µM | hit rate 1.1% among 330,000 | Purified SirT5, succinyl-peptide AMC, trypsin-coupled fluorescence | Q9NXA8; in the data active means inhibition above about 15%
PDI inh – PDI (human) enzyme inhibition; P07237; PDI insulin aggregation turbidity, A650, 90 min; inhibition, % at 10 µM; hit rate 0.052% among 350,000; AID 588391;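 active means mean inhibition across replicates of 30% or more, whatever share of single replicates reach that level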
ERAP1 HTS inh – blocks human ERAP1 aminopeptidase activity; Q9NZ08; recombinant ERAP1, Leu-AMC fluorescence, 60 min; inhibition, % at 10.7 µM; hit rate 0.15% among 340,000;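 active means mean replicate inhibition of at least 30%, or all replicates individually reaching that 30% level; inactive means mean below 30% and not every replicate reaching it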
ERp5 block – inhibitors of human ERp5; Q15084; ERp5 insulin aggregation, absorbance 650 nm, 90 min; inhibition, % at 9.99 µM; hit rate 0.05% among 350,000; AID 651711;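 active means mean replicate inhibition above about 25%, with every replicate also reaching it, limit read from the data, passing the limit was not always enough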
Target sequence (Q15084 whole entry, looked up): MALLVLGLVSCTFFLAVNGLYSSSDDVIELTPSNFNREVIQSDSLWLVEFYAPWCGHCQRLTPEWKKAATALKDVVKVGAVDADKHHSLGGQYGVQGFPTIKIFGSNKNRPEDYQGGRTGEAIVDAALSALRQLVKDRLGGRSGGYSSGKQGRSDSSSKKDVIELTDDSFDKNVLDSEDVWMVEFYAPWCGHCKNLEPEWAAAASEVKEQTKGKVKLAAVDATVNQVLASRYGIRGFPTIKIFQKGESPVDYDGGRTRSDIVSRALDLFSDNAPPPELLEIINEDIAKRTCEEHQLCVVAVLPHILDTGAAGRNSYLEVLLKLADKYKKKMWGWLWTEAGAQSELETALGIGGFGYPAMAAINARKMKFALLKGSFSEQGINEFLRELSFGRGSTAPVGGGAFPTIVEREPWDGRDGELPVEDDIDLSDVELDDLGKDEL
HDAC3 inh – inhibitors of human histone deacetylase 3; O15379; recombinant HDAC3, fluorogenic peptide/trypsin coupled, fluorescence; inhibition, % at 8.3 µM; hit rate 0.15% among 320,000; in the data active means inhibition above about 26%, passing the limit was not always enough
Hits are given with their value; – = inactive; · = no result shown; ! = not active in a repeat.

SMILES | SIRT5 block | PDI inh | ERAP1 HTS inh | ERp5 block | HDAC3 inh
CO[C@H]1CN(C)C(=O)c2ccc(NC(C)=O)cc2OC[C@H](C)N(Cc2nccs2)C[C@H]1C | – | · | – | – | ·
CO[C@H]1CN(C)C(=O)c2ccc(NS(=O)(=O)CC(F)(F)F)cc2OC[C@H](C)N(C)C[C@@H]1C | 25 | · | – | – | ·
C[C@@H]1CN([C@H](C)CO)C(=O)CCCn2nncc2CO[C@H]1CN(C)S(=O)(=O)c1ccc(Cl)cc1 | 18.5! | – | – | – | ·
COc1ccc2c3c([nH]c2c1)[C@H](CO)N(C(=O)c1ccc(F)cc1)CC31CCN(C(=O)Nc2cccc(F)c2)CC1 | – | · | – | 66 | ·
COc1ccc(S(=O)(=O)Nc2ccc3c(c2)C(=O)N([C@@H](C)CO)C[C@H](C)[C@@H](CN(C)Cc2ccccc2)O3)cc1 | – | · | – | – | ·
c1nc(SSc2ncnc3nc[nH]c23)c2[nH]cnc2n1 | – | – | 33 | – | ·
C[N+]1(CC(=O)OCCCc2ccccc2)CCCCC1 | – | – | – | – | –
CN(C)c1ccc(NC(=O)COC(=O)c2ccc3c(c2)OCO3)cc1 | · | – | – | – | 33
COc1ccc([C@H]2CC(=O)C=C(c3ccc(OC)c(OC)c3)C2)cc1 | – | – | – | – | –
CCCn1c(/C=C/c2cc[n+](C)cc2)nc2ccccc21 | – | – | 41 | – | –
CCS(=O)(=O)N1CC2(C1)CN(S(=O)(=O)c1cn(C)cn1)[C@H](CO)c1[nH]c3cc(OC)ccc3c12 | – | · | – | – | ·
Nc1c(/C=C2/C=CC(=O)C(O)=C2)c(=O)nc2sc(CC(=O)N3CCCCC3)nn12 | 43 | – | – | – | –
CCCN1C[C@H](C)[C@H](OC)CN(C)C(=O)c2ccc(NC(=O)Nc3cccc(F)c3)cc2OC[C@H]1C | – | · | – | – | ·
CCCC#Cc1ccc2c(c1)O[C@@H](CN(C)C(=O)c1ccccc1F)[C@H](C)CN([C@@H](C)CO)S2(=O)=O | – | · | – | – | ·
C[C@H](CO)N1C[C@H](C)[C@H](CN(C)C(=O)NC2CCCC2)Oc2cc(/C=C/c3ccccc3)ccc2S1(=O)=O | 16 | · | – | – | ·
CCCc1nc(Cl)c(C#N)c2c1CCCC2 | 112 | – | – | – | –
C[C@@H]1CN([C@@H](C)CO)C(=O)c2cc(NC(=O)c3ccncc3)ccc2O[C@@H]1CN(C)C(=O)Nc1ccc(C(F)(F)F)cc1 | – | · | – | – | ·
C[C@@H]1CCCCO[C@@H](CN(C)CC2CCCCC2)[C@H](C)CN([C@H](C)CO)C(=O)c2cc(NC(=O)CCCCCC(=O)Nc3ccccc3N)ccc2O1 | 20 | · | – | – | ·
CCCC(=O)Nc1ccc2c(c1)C(=O)N(C)[C@@H]1CC[C@@H](CC(=O)NCCc3ccccc3)O[C@@H]1CO2 | – | · | – | – | ·
C[C@H](CO)N1C[C@H](C)[C@@H](CN(C)S(C)(=O)=O)Oc2ccc(NC(=O)CCCCCC(=O)Nc3ccccc3N)cc2C1=O | · | · | – | – | ·
CCOC(=O)C1(Cc2ccccc2)CCCN(C2CCN(C(C)=O)CC2)C1 (stereo not drawn) | 22.7 | – | – | – | –
O=C1OCCOC2CCCc3oc(C4=CCCCC4)c1c32 (stereo not drawn) | 33 | · | – | – | ·
CC(C)CC#Cc1ccc([C@@H]2[C@H]3CN(C(=O)Nc4cc(F)ccc4F)CC(=O)N3[C@H]2CO)cc1 | 17 | · | – | – | ·
Cc1noc(C)c1NC(=O)Nc1ccc2c(c1)CC(=O)N([C@H](C)CO)C[C@H](C)[C@@H](CN(C)Cc1ccc(-c3ccccc3)cc1)O2 | – | · | – | – | ·
COc1ccccc1NC(=O)N1C[C@@H]2[C@H](c3ccccc31)[C@@H](CO)N2CC1CCCC1 | – | · | – | – | ·
C[C@H]1CN([C@@H](C)CO)S(=O)(=O)c2ccc(/C=C/c3ccccc3)cc2O[C@H]1CN(C)C(=O)C1CC1 | 15 | · | – | – | ·
Cc1ccc(C)c(NC(=O)CSc2sc3c(O)cc(=O)[nH]c3c2C#N)c1 | – | – | – | – | –
CCOc1ccccc1N1CCN(C(=O)C2=CC=CN3CCS(=O)(=O)N=C23)CC1 | – | – | 56 | – | –
N#CC1=C(N)C(C#N)(C#N)[C@H](c2cccnc2)[C@H]2CN(C(=O)OCc3ccccc3)CC=C12 | 15.7 | – | – | – | –
Cc1ccc(S(=O)(=O)N2C[C@H]3n4c(=O)ccc(=O)n4C[C@H](OC(=O)NCc4ccco4)[C@@]3(O)C2)cc1 | 33 | – | – | – | ·
